Experimental findings from PubChem BioAssay are described below.

The subject of assay [1] is transactivating tegument protein VP16 (Human herpesvirus 1). The experiment in a line: VP16 transactivation reporter inhibitors, counter-screen for SRC2 inhibitor project, cell-based, luminescence, single concentration (AID 652007). Particulars: cell-based VP16 transactivation luciferase reporter, at 8.9 µM, active compounds read high. On the technique in general: Counterscreens check selectivity or assay interference.

Assay [2] deals with Nuclear receptor coactivator 2 (Homo sapiens) (UniProt Q15596). In words: SRC2 coactivator transcriptional activity inhibitors, confirmation, cell-based, luminescence, HEK293, triplicate (AID 652008;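 active = mean inhibition above 46.5%, the solvent-only control mean plus 3 SD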;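 note: 0% = DMSO-treated cells and 100% = Gossypol at 36 µM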). Conditions: HEK293 GAL4-SRC2 luciferase reporter, at 8.9 µM, active compounds read high.

Unmarked numbers belong to inactive results. Calls of active or inactive are those of the source. Cut-off read from the data, not from the text of the source, unless noted: active = inhibition above about 36%; inactive = the rest.

Nuclear receptor coactivator 2 (Homo sapiens), sequence (Q15596 whole entry, looked up, the tested form may be a part): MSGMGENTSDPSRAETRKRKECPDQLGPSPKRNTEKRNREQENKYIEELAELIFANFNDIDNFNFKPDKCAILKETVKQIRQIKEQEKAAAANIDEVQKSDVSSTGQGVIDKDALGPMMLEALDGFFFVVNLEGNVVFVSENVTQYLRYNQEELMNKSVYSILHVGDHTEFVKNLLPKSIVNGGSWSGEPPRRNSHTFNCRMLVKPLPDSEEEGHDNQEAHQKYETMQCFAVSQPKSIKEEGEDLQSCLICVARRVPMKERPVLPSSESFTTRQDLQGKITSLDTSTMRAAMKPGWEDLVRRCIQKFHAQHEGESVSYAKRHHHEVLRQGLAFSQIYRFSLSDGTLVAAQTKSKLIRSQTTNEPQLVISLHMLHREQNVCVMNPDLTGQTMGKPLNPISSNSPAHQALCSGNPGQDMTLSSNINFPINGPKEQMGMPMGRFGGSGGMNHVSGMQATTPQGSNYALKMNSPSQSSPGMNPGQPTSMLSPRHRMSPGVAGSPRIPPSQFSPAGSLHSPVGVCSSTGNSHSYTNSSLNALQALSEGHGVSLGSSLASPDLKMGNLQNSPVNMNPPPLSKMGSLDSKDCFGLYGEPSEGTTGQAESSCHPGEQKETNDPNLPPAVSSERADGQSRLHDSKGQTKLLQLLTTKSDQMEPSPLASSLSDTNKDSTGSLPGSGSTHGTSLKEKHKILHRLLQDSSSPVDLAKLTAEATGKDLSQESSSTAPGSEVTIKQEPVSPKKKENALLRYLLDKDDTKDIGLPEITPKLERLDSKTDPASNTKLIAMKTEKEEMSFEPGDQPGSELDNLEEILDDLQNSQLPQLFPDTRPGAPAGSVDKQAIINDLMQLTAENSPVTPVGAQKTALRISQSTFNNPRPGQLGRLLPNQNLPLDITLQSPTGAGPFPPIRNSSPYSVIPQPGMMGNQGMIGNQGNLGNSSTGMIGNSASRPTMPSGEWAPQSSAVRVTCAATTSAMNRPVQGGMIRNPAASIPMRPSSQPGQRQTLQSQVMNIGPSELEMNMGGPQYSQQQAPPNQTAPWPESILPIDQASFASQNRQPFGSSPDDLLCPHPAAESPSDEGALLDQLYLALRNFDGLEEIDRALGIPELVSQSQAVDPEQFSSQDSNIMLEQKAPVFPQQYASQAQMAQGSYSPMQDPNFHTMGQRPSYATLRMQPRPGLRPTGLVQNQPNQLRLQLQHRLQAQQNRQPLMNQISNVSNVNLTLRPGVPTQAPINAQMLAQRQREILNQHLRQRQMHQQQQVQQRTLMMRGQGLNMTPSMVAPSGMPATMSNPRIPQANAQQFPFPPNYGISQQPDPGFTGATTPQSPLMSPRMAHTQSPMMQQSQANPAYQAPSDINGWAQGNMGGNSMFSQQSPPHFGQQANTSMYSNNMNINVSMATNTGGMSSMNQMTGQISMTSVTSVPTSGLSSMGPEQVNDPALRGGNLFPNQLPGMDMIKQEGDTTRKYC

Broadly, the inhibition is the change of the read-out against control, counted positive when it falls. As for `COc1ccccc1CNS(=O)(=O)c1ccc(-c2cc(C)no2)cc1`, the inhibition in assay [1] is -13%; in assay [2], -7.27%.

As for `COc1cc(/C=N/NC(=O)c2ccc(COc3cc(C)ccc3C(C)C)cc2)cc(OC)c1O`, the inhibition in assay [1] is -2.59%; in assay [2] it was 62.9% (active).

`O=C(Nc1cccc(-c2cccc(Cl)c2)c1)C1CCN(Cc2ccccn2)CC1`: the inhibition in assay [1] was -2.92%; in assay [2], 17.7%.

As to `N#Cc1c(NC(=O)CCCC(=O)O)sc2c1CCCCC2`, the inhibition in assay [1] was -8.88%; in assay [2] it was 44%.

In the case of `CCc1ccc(/C=C2\SC(=S)N(CCC(=O)Nc3cc(C)on3)C2=O)cc1`, the inhibition in assay [1] is -41%; in assay [2], 16.6%.

`O=C(Nc1nc2cc3c(cc2s1)OCO3)C1=COCCO1`: the inhibition is 26.7% in assay [1] and 70.3% (active) in assay [2].

As for `Cc1cc(C(=O)CN2C(=O)C(=O)N(Cc3ccccc3)C2=O)c(C)n1-c1ccc2c(c1)OCCO2`, the inhibition in assay [1] is -14.1%; in assay [2], -36%.

`Cc1ccc(S(=O)(=O)N2CCC(C(=O)Nc3ccc(S(=O)(=O)N4CCOCC4)cc3)CC2)cc1`: the inhibition in assay [1] is 8%; in assay [2], 30.2%.

As to `S=C(NCc1ccc(Cl)cc1)NC1CCN(Cc2ccccc2)CC1`, the inhibition is -17.5% in assay [1] and 19.2% in assay [2].

For the molecule `O=S1(=O)CCS(=O)(=O)C1c1ccccc1`, the inhibition was 15.8% in assay [1] and -3.12% in assay [2].

Consider `CC(C)C[C@@H]1Cc2[nH][nH]c(=O)c2[C@H](C(C)C)O1`, for which the inhibition in assay [1] was -6.29%; in assay [2] it was -23.6%.

Consider `CCOC(=O)Cc1csc(N/N=C/c2ccc(C(F)(F)F)cc2)n1`, for which the inhibition in assay [1] was -7.46%; in assay [2], 44.6%.

For `CC(C)(C)c1ccc(Oc2ccc(NC(=O)c3ccco3)cn2)cc1`, the inhibition in assay [1] was 30.6%; in assay [2], 42.2%.

Take `CCCn1c(CC)nc([N+](=O)[O-])c1Sc1ccc(F)cc1`: the inhibition in assay [1] was -3.5%; in assay [2], 13.2%.

On to `Cc1ccc(S(=O)(=O)N2[C@@H](c3ccc4c(c3)OCO4)C(C(=O)O)=C[C@H]2C(C)(C)C)cc1`, for which the inhibition was -12.9% in assay [1] and 1.95% in assay [2].

Take `CCOc1ccc(-c2cc(CCCC(=O)Nc3cc(OC)ccc3OC)no2)cc1`: the inhibition in assay [1] is 47.9% (active); in assay [2] it was 79.5% (active).

In the case of `O=C(Nc1ccc(N2CCOCC2)cc1)c1cnsn1`, the inhibition in assay [1] is -8.19%; in assay [2] it was 34.3%.

As for `COc1ccc(/C=C2\SC(=S)N(CCC(=O)NC3C=CS(=O)(=O)C3)C2=O)cc1` (configuration not stated), the inhibition was 3.55% in assay [1] and 62.1% (active) in assay [2].

Take `CC(=NCc1ccco1)c1c(C)[nH]n(-c2nc3ccccc3s2)c1=O`: the inhibition is -24% in assay [1] and 14.3% in assay [2].

As to `O=C(O)CCSc1ncnc2sc(-c3ccccc3)cc12`, the inhibition was 67.7% (active) in assay [1] and 88.4% (active) in assay [2].

On to `COC(=O)Cc1ccc(NC(=O)c2ccccc2Cl)cc1`, for which the inhibition is -35.8% in assay [1] and 8.14% in assay [2].

For `O=C(c1cccc2c1-c1ccccc1/C2=N/O)N1CCCCC1`, the inhibition was 0.22% in assay [1] and 30% in assay [2].

Consider `Cc1ccc(C(=O)NCc2cccc(C(F)(F)F)c2)cc1S(=O)(=O)N1CCCCC1`, for which the values for the inhibition in assay [1] and in assay [2] were -7.82% and -8.4%, respectively.

Turning to `Cc1nc2cc(-c3ccc(Cl)cc3)nn2c(C)c1CCC(=O)NC(C)c1ccc2c(c1)OCCO2` (configuration not stated), the inhibition in assay [1] is -10.9%; in assay [2] it was 72.8% (active).

Take `COc1cc(SC)ccc1C(=O)Nc1ncc(C)s1`: the inhibition in assay [1] was 10.3%; in assay [2], 24%.

Regarding `O=c1[nH]nc(Sc2ncnc3sccc23)n1CCc1ccccc1`, the inhibition in assay [1] was 14.9%; in assay [2], 47.5% (active).

For the molecule `CC(C)=CCC[C@@]1(C(=O)O)[C@H]2CC=C(CO)[C@@H]1CC/C(C)=C/CC/C(C)=C/C2`, the inhibition in assay [1] was 14.6%; in assay [2], 17.2%.

For `Nc1n[nH]c2c1C1(CCCC1)Cc1ccccc1-2`, the inhibition in assay [1] was 1.41%; in assay [2] it was 10%.

Regarding `CCS(=O)(=O)c1cc([N+](=O)[O-])c(Sc2ccccc2NC(C)=O)s1`, the inhibition in assay [1] is -21%; in assay [2] it was -26.1%.

Consider `COc1ccc(CN2C(=O)C(CC(=O)NCCN3CCOCC3)CC(C(=O)N(C(C)C)C(C)C)=C2C)cc1` (configuration not stated), for which the inhibition in assay [1] was 0.37%; in assay [2] it was -36.3%.

For `C[C@@H]1CCN(C2CC2)S(=O)(=O)c2ccc(N3CCC[C@H]3C)cc2O1`, the inhibition was -8.49% in assay [1] and -6.67% in assay [2].

In the case of `COc1ccc(OC)c(NC(=O)CCCc2ccccc2)c1`, the inhibition in assay [1] is -5.12%; in assay [2], -20.9%.

On to `C=CCNc1nc2ccccc2nc1NS(=O)(=O)c1ccc(Cl)cc1`, for which the results for the inhibition in assay [1] and in assay [2] were -13.4% and -1.65%, respectively.

As for `CCCNC(=O)C[C@H]1C[C@H]2c3cc(NC(=O)Nc4ccc(F)cc4)ccc3O[C@H]2[C@@H](CO)O1`, the inhibition in assay [1] is 4.81%; in assay [2], -7.94%.

For `Clc1cccc(CN2CCN(c3ncc(Cc4ccccc4)cn3)CC2)c1Cl`, the inhibition was -0.77% in assay [1] and 24.5% in assay [2].

With `CSCC[C@H](NC(=O)c1cc([N+](=O)[O-])ccc1Cl)c1nc2ccccc2[nH]1`, the inhibition was -0.37% in assay [1] and 19% in assay [2].

Regarding `CC(=O)C1C(=O)c2c(cccc2[N+](=O)[O-])C1=Nc1cccc(Cl)c1` (configuration not stated), the inhibition is -60.3% in assay [1] and -35.9% in assay [2].

On to `O=C(CSc1nc2[nH]c(=O)[nH]c(=O)c2s1)Nc1cccc(F)c1`, for which the values for the inhibition in assay [1] and in assay [2] were 0.35% and -0.5%, respectively.

As for `CCc1ccc(/C=C2\SC(=S)N(CCC(=O)NC3=NCCS3)C2=O)cc1`, the inhibition is -67.3% in assay [1] and 75% (active) in assay [2].

For the molecule `O=C(CCl)Nc1ccc(C(=O)NCC2COc3ccccc3O2)cc1` (configuration not stated), the inhibition in assay [1] is 71.2% (active); in assay [2] it was 39.9%.

Regarding `CC(C)=CCc1c(O)ccc2c1OC(c1ccc(O)c(O)c1)CC2=O` (configuration not stated), the inhibition in assay [1] was 10.7%; in assay [2] it was 56.9% (active).

Take `CNc1ccc(N=Nc2cccc3ncccc23)cc1`: the inhibition was -76% in assay [1] and 14.4% in assay [2].

For the molecule `COc1ccc(CCNc2nnc(Sc3nnnn3-c3ccccc3)s2)cc1OC`, the inhibition in assay [1] was 5.42%; in assay [2] it was 20.1%.

On to `Cc1ccc(C2CC(c3cccs3)=NN2C(=O)CSC2=NCCS2)cc1` (configuration not stated), for which the inhibition in assay [1] was 17.9%; in assay [2], 16.1%.

As to `CCOC(=O)C1=CCN(S(=O)(=O)c2ccc(C)cc2)C1c1ccccc1F` (configuration not stated), the inhibition is -19.3% in assay [1] and -7.88% in assay [2].

As to `COc1cccc(-c2ncn(CCc3ccccc3OC)c2CC(C)C)c1`, the inhibition is -2.53% in assay [1] and 18.6% in assay [2].

Turning to `CN(C)c1ccc(CCc2ccc(N)cc2)cc1`, the inhibition in assay [1] was 12.3%; in assay [2] it was 57.2% (active).

Consider `O=C(C1=NN[C@@H]2C(=O)N(c3cccc(C(F)(F)F)c3)C(=O)[C@H]12)c1ccc2ccccc2n1`, for which the inhibition in assay [1] is 2.15%; in assay [2], 6.3%.

Consider `O=c1oc2ccc(C#CC3(O)CCCCC3)cc2cc1-n1cc(-c2ccccn2)nn1`, for which the inhibition was -8.43% in assay [1] and -3.27% in assay [2].

As for `CCOC(=O)c1c(C)nn(-c2ccc(NC(=O)c3c(C)noc3C)cc2)c1C`, the figures for the inhibition in assay [1] and in assay [2] were 11.6% and 52.8% (active), respectively.

As for `Cc1ccc(NCC(=O)Nc2cccc(F)c2)cc1S(=O)(=O)N1CCCCCC1`, the inhibition is 15.9% in assay [1] and 3.72% in assay [2].

On to `COc1ccccc1NC(=O)C(C)OC(=O)c1cc2ccccc2[nH]1` (configuration not stated), for which the inhibition in assay [1] is 15.9%; in assay [2] it was 17.2%.

Consider `O=C(CCCN1C(=O)/C(=C/c2cccc(Br)c2)SC1=S)NCCCN1CCOCC1`, for which the inhibition in assay [1] was 32.1%; in assay [2], 10.6%.

On to `COc1ccc(OC)c(S(=O)(=O)Nc2ccc3c(c2)OCCO3)c1`, for which the values for the inhibition in assay [1] and in assay [2] were -22.5% and 21.2%, respectively.

For `CCCC(=O)NC(c1ccccc1)c1ccc2cccnc2c1O` (configuration not stated), the inhibition in assay [1] was -0.88%; in assay [2] it was 33.3%.

For `CCOC(=O)C1=C[C@@H](c2ccccc2)N(S(=O)(=O)c2ccc(C)cc2)[C@H]1c1ccc(F)cc1`, the results for the inhibition in assay [1] and in assay [2] were -7.61% and -5.87%, respectively.

As for `Oc1cc2ccccc2cc1-c1nnc2n1-c1ccccc1SC2`, the inhibition in assay [1] is 5.09%; in assay [2] it was 3.52%.

With `Cc1cccc(NC(=O)Nc2ccc(Cl)c(Cl)c2)n1`, the inhibition in assay [1] was -83.6%; in assay [2], -16.7%.

With `CC(C)OC(=O)c1ccc(NCc2cc(O)ccc2O)cc1Cl`, the inhibition was 19.4% in assay [1] and 89.1% (active) in assay [2].

Take `CC(C)CNC(=O)COC(=O)c1c2c(nc3ccccc13)CCC2`: the inhibition in assay [1] was 9.25%; in assay [2] it was 11.4%.

As for `CC(=O)Nc1ccc(Nc2cc(C)nc3c(-c4ccccc4)cnn23)cc1`, the inhibition in assay [1] is -21.3%; in assay [2] it was 35.7%.

Consider `Cc1ccc(/C=C2/SC(=S)N(CCCC(=O)Nc3cc([N+](=O)[O-])ccc3O)C2=O)cc1`, for which the inhibition is 27.4% in assay [1] and 49.7% (active) in assay [2].

As for `Cc1cccc(N2CC(C(=O)NC3CCCCCC3)CC2=O)c1C` (configuration not stated), the results for the inhibition in assay [1] and in assay [2] were -3.4% and -3.61%, respectively.

Regarding `COc1cccc(N2CCN(C(=O)c3ccc(CS(=O)c4ccc(Cl)cc4)o3)CC2)c1` (configuration not stated), the inhibition was 19.7% in assay [1] and 14.5% in assay [2].

For the molecule `COC(=O)C1=C(C)N(Cc2ccccc2C(F)(F)F)C(=NCc2ccccc2)NC1c1ccc(Cl)cc1` (configuration not stated), the inhibition was 2.66% in assay [1] and 1.39% in assay [2].

As to `COc1ccc(/C=C2\SC(=S)N(CCCC(=O)Nc3ccc(O)cc3)C2=O)cc1`, the inhibition in assay [1] was 52.4% (active); in assay [2], 35.3%.

For `CCc1ccc(/C=C2\SC(=S)N(CCCC(=O)NC3=NCCS3)C2=O)cc1`, the inhibition in assay [1] is 41.6% (active); in assay [2], 90.5% (active).

As to `CCc1cc(CNC(=O)c2ccc3nc(Cc4ccc(OC)c(OC)c4)oc3c2)on1`, the values for the inhibition in assay [1] and in assay [2] were 9.61% and 26.6%, respectively.

Take `Clc1cccc(-c2nc(-c3ccccn3)no2)c1`: the inhibition in assay [1] is -11%; in assay [2], 7.62%.

With `O=C(c1ccccc1F)N1CCN(S(=O)(=O)c2ccc3c(c2)OCCO3)CC1`, the figures for the inhibition in assay [1] and in assay [2] were 3.25% and 22.9%, respectively.

In the case of `CS(=O)(=O)c1ccc(Cl)c(NC(=O)c2cccc(-n3cnnn3)c2)c1`, the values for the inhibition in assay [1] and in assay [2] were -11.3% and -13.4%, respectively.
